High-throughput results (PubChem)
A selection: hits, their analogues and other compounds. The true share with any hit is near 19%.
DT40 TDP1 CPT: DT40-hTDP1 cell growth loss with CPT. chicken DT40 Tdp1-/-;hTDP1 cells + 20 nM CPT, ATP luminescence, 48 h. Potency, µM (series often up to 46.2 µM), for the others: at the highest dose activity change, negative = growth inhibition, actives largely listed as inhibitors. 12% of 420,000 active; further: potency means the concentration at half of the fitted maximal effect; on the % scale 0 is the no-effect control and ±100 the full control effect; nearly all actives have a fitted effect of over 55% in size
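Cell growth measured by CellTiter-Glo luminescence after a minimum 48 h, 37 C compound exposure with 20 nM CPT in Tdp1-knockout DT40 cells stably expressing hTDP1, seeded 400/well; qHTS titration format.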
TDP1 cell noCPT: qHTS for Inhibitors of human tyrosyl-DNA phosphodiesterase 1 (TDP1): qHTS in cells in absence of CPT. 15% of 420,000 active. DT40 Tdp1-/- hTDP1 cells, no CPT, ATP luminescence, 48 h. Potency, µM (highest dose often 46.2 µM), for the others: at the highest dose activity change, negative = growth inhibition, usual class: inhibitors; further: potency means the concentration at half of the fitted maximal effect; on the % scale 0 is the no-effect control and ±100 the full control effect; nearly all actives have a fitted effect of over 55% in size
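Readout: luminescence from CellTiter-Glo after 30 min in the dark at RT. Cells: DT40 Tdp1-/- with stable hTDP1, 400/well. Exposure: compounds alone, ≥48 hr, 37 °C.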
TGFb inhibitor: TGF-b pathway inhibition | HepG2 CAGA-GFP TGF-b/SMAD3 reporter, GFP fluorescence, 18 h; TGF-beta stimulated, 500 pg/mL final | Potency, µM (titrated, usually from 46.1 µM), for the others: at the top dose activity, negative = inhibition, actives largely listed as inhibitors | 1.2% of 410,000 active; further: potency means the concentration at half of the fitted maximal effect; on the % scale 0 is the no-effect control and ±100 the full control effect; nearly all actives have a fitted effect of over 65% in size
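Inhibition of TGF-beta-driven CAGA-GFP reporter expression in HEPG2 cells is measured by cellular GFP fluorescence after 18 h stimulation with 500 pg/mL recombinant TGF-beta in 1% FBS medium at 37 degrees C.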
S-ASM inh: blocks human secretory acid sphingomyelinase. 0.006% of 340,000 active. P17405. placental ASM, HMU-PC fluorogenic substrate, 60 min. Potency, µM (titrated, usually from 57.5 µM), without a hit: at the top dose activity change, negative = inhibition, usual class: inhibitors; further: potency means the concentration at half of the fitted maximal effect
Target sequence (P17405 47-631 limits assumed): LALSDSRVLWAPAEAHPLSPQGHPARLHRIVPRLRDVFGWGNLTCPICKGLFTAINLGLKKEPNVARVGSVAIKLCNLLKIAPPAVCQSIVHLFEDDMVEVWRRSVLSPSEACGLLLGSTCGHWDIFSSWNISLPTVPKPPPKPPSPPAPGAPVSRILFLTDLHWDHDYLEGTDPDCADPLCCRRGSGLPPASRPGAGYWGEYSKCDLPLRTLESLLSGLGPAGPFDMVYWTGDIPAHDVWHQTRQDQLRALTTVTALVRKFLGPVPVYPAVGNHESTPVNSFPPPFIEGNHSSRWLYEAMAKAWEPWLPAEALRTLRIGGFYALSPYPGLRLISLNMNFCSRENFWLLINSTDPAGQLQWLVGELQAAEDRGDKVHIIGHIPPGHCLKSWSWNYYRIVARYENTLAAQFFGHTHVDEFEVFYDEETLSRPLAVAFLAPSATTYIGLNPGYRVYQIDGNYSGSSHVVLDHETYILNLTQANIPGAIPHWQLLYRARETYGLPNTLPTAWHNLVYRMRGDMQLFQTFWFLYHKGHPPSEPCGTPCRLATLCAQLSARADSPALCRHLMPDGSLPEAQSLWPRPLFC
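Fluorescence read-out (Ex 386 nm, Em 447 nm) after stopping the reaction at pH 10. Enzyme: ASM from human placenta; substrate HMU-PC0, 9 uM final; 60 min, 37 °C. Compound preincubation 10 min, ambient temperature.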
HepG2 tox: kills HepG2 cells in TGF-b inhibitor counter-screen; HepG2 CAGA-GFP viability, ATP luminescence, 18 h; Potency, µM (doses to about 46.1 µM), for the others: at the highest dose activity change, negative = cytotoxicity, hits mostly cytotoxic; 0.76% of 410,000 active; further: potency means the concentration at half of the fitted maximal effect
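HepG2 CAGA-GFP cells (1000/well, DMEM with 1% FBS) received compound, then TGF-beta at 500 pg/mL final, and were incubated 18 hours at 37 degrees C. Viability was read by CellTiter-Glo luminescence. Media-only wells were set as complete cell-killing and DMSO as no toxicity.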
IL-1B inflam inh: blocks inflammasome-driven IL-1 beta release. THP-1 LPS/ATP IL-1B secretion, AlphaLISA, 16 h; active compounds read low. activity change, % at 57.5 µM. 4.7% of 360,000 active. AID 743279; in the data active means activity change below about -50%; inconclusive means mostly about -30% to -49%; further: on the % scale 0 is the no-effect control and ±100 the full control effect
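Secreted IL-1B measured by AlphaLISA bead assay after 16 h compound exposure of THP-1 cells; compounds (final up to 57.5 uM) added 1 h before LPS (250 ng/mL) and ATP (1.25 mM) stimulation; lower signal means less secretion.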
An asterisk follows results filed as active; ? = inconclusive; . = no result given; ! = not active in a repeat. Unless noted, the call rests on the fitted dose curve; in most records, active means well fitted curve in the direction sought with a large enough effect; inconclusive means small, poorly fitted or top-dose-only effect, or another doubt; inactive means no such curve, though single readings can be large; an effect the other way counts as inactive or inconclusive.

SMILES	DT40 TDP1 CPT	TDP1 cell noCPT	TGFb inhibitor	S-ASM inh	HepG2 tox	IL-1B inflam inh
CCN(CC)c1ccc2cc(C=O)c(=O)oc2c1	29µM*	18µM*	?	253%	-43%	-19
CN1CCc2c(sc(NC(=O)Cc3ccccc3)c2C(N)=O)C1	15%	-2%	-3%	90%	-44%	-1
CCCNC(=O)COC(=O)/C=C/c1cccc(F)c1	2%	-2%	2%	-1%	12%	0
N#CCOc1ccccc1/C=C/c1nc2ccccc2c(=O)[nH]1	-30%	-19%	-29%	144%	-2%	-4
CCOC(=O)c1sc(NC(=O)CN2CCN(c3ccc(OC)cc3)CC2)nc1C	22%	-27%	-12%	-19%	-18%	-10
CCn1cc(CN2CCc3c([nH]c4ccccc34)C2c2ccc(F)c(OC)c2)c(C)n1 (stereo not given)	?	-24%	?	36%	-16%	-18
O=C(Nc1nnc(C23CC4CC(CC(C4)C2)C3)s1)c1ccc(N2C(=O)CCC2=O)cc1	?	26µM*	-8%	2%	0%	5
Cc1ccc(NC(=O)C2CCCN(c3ncnc4onc(C)c34)C2)cc1Cl (stereo not given)	10µM*	16µM*	?	.	-31%	.
CC(=O)C1=C(C)NC(SCC(N)=O)=C(C#N)C1CC(C)C (stereo not given)	2%	?	9%	3%	-6%	18
Cc1ccc(-c2c[n+](CC(=O)Nc3ccccc3C)c3n2CCC3)cc1	?	?	-2%	-3%	0%	-53*
COc1cc(-c2noc(C)c2C#CCO)cc(OC)c1OC	?	13µM*!	12%	-5%	-17%	-9
COc1ccc(-c2nc3ccc(N4CCN(C)CC4)cc3c(=O)[nH]2)cc1	10%	?	2%	62%	8%	-17
O=c1cc(Nc2ccc3c(c2)OCO3)[nH]c(=O)n1-c1ccc(Br)cc1	?	23µM*	-17%	31%	-34%	20
Cc1ccc(CSc2ccc3nnc(-c4ccccn4)n3n2)cc1	12µM*	16µM*	-13%	-5%	-29%	-10
CNS(=O)(=O)c1cnccc1N1CCN(c2cccc(Cl)c2)CC1	-9%	?	-32%	1%	3%	-18
CC1CCCCN1C(=O)c1ccc(OC2CCN(S(=O)(=O)N(C)C)CC2)cc1 (stereo not given)	?	10µM*	-22%	0%	-23%	-9
CC1Sc2ccc(S(=O)(=O)N3CCC(C(=O)N(C)Cc4ccco4)CC3)cc2NC1=O (stereo not given)	15µM*	?	?	-2%	1%	-12
COc1cc(-c2noc(-c3ccc(NCc4cccnc4)c([N+](=O)[O-])c3)n2)cc(OC)c1OC	7.3µM*	6.5µM*	-3%	.	-3%	.
COc1ccccc1CNC(=O)C(=O)NCC(c1cccnc1)N1CCN(c2ccccc2)CC1 (stereo not given)	?	?	-20%	.	-26%	.
CCCCc1ccc(NC(=O)C(=O)NCCN2CCN(Cc3ccc([N+](=O)[O-])cc3)CC2)cc1	3.3µM*	0.73µM*	-9%	14%	2%	1
C/C(=N/NS(=O)(=O)c1ccc(C)c(C)c1)c1c[nH]c2ccccc12	1%	4%	-22%	-6%	-27%	1
CCCN1Cc2cccc(C(N)=O)c2C1=O	8.2µM*	?	5%	-1%	4%	41
Cc1cccc(Cn2cnc3c(cnn3C(C)(C)C)c2=O)c1F	.	.	-2%	.	-22%	.
CC1(C(=O)NS(=O)(=O)C2CC2)CCN(C(=O)c2cccc(OC(F)(F)F)c2)C1 (stereo not given)	?	?	?	.	-9%	19
COc1ccc(Cn2c(C3CCCCC3)nc3c(c(=O)c4ccccc4n3C)c2=O)cc1	?	16µM*	12%	-14%	-17%	20
SMILES	DT40 TDP1 CPT	TDP1 cell noCPT	TGFb inhibitor	S-ASM inh	HepG2 tox	IL-1B inflam inh
CN(Cc1ccc(Cl)cc1)C(CCc1ccccc1)C(=O)NC1CCCCC1 (stereo not given)	?	15µM*	?	.	-25%	43
CC(SCC(=O)O)c1nc2ccccc2[nH]1 (stereo not given)	-12%	-2%	-9%	5%	8%	-3
CC1C(=O)N2CCCc3cc(S(=O)(=O)N4CCN(c5ccccc5F)CC4)cc1c32 (stereo not given)	?	?	7%	1%	8%	33
Cc1cc(C)n(-c2nc(NCCN(C)C)c3c4c(sc3n2)CCCC4)n1	8.2µM*	6.5µM*	?	-14%	4.5µM*	-98*
COc1ccc(OC)c2[nH]c(=O)c(CCNC(=O)c3cccs3)cc12	-18%	-14%	-16%	4%	-6%	-28
O=C(Nc1ccccc1N1CCOCC1)C1=NN(c2c(F)c(F)cc(F)c2F)C(=O)CC1	?	?	-1%	0%	-17%	28
CCCCN1CC(COCc2ccccc2)Oc2cccc(Oc3cc(C)c(C)c(C)c3)c2S1(=O)=O (stereo not given)	7.3µM*	5.2µM*	?	1%	-14%	21
CCn1c(SCC(=O)N2CCC(C)CC2)nc2c1c(=O)n(C)c(=O)n2C	3%	-15%	13%	1%	-12%	31
CCCCn1c2c(c(=N)c3ccccc31)CCC2	?	?	-16%	2%	0%	-2
O=C(Nn1c(C2CCCCC2)nc2ccccc2c1=O)c1cc(Cl)ccc1[N+](=O)[O-]	7%	8%	0%	-4%	2%	0
